Source: PubChem BioAssay (Tox21)
Inconclusive results are not listed. More than one record can exist for a structure, and the calls need not agree. Calls of active or inactive are those of the source. Unless noted, the call rests on the fitted dose curve; in most records, active means well fitted curve in the direction sought with a large enough effect in the repeat runs; inconclusive means weak or mixed curves; inactive means no such curve, though single readings can be large; an effect the other way counts as inactive or inconclusive.

Key:
[1] = qHTS assay to test for compound auto fluorescence at 535 nm (green) in HEK293 cells (AID 720680)
[2] = qHTS assay to test for compound auto fluorescence at 460 nm (blue) in HEK293 cell free culture (AID 720681)
Summary of the method: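 Test compounds were pinned into cell-free culture medium (DMEM with 10% FBS) and fluorescence was read directly at Ex/Em 405/460 nm. Signals were expressed as fluorescence equivalents of triamterene, with DMSO vehicle as control.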

[3] = qHTS assay to test for compound auto fluorescence at 535 nm (green) in HEK293 cell free culture (AID 720682)
Summary of the method: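 Cell-free medium (DMEM, 10% FBS) receives compound or DMSO by pintool. Plate read directly at Ex 485/Em 535 nm. Signal converted to fluorescein equivalency.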

[4] = qHTS assay to test for compound auto fluorescence at 590 nm (red) in HEK293 cell free culture (AID 720683)
Summary of the method: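 Tox21 10K library compounds were pinned into cell-free DMEM with 10% FBS and fluorescence was read at excitation 540 nm. Activity is expressed as Rose Bengal sodium equivalency.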

[5] = qHTS assay to test for compound auto fluorescence at 460 nm (blue) in HepG2 cell free culture (AID 720685)
Summary of the method: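 Cell-free plates of MEM plus 10% FBS received 23 nL compound or DMSO vehicle; blue-channel (405/460 nm) intensity scored against triamterene as reference fluorophore.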

[6] = qHTS assay to test for compound auto fluorescence at 535 nm (green) in HepG2 cell free culture (AID 720686)
[7] = qHTS assay to test for compound auto fluorescence at 460 nm (blue) in HepG2 cells (AID 720687)
Summary of the method: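 Cells (2,000/well in MEM with 10% FBS) attached overnight at 37 C, then were exposed to compound or DMSO for 1 hr at 37 C, 5% CO2. Fluorescence read at Ex/Em 405/460 nm, expressed as triamterene-equivalent signal.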

[8] = qHTS assay to identify small molecule antagonists of the glucocorticoid receptor (GR) signaling pathway - cell viability counter screen (AID 720693); further: nearly all actives have a fitted effect of over 55% in size
[9] = qHTS assay for identifying genotoxic compounds that show differential cytotoxicity against isogenic chicken DT40 cell lines with known DNA damage response pathways - wild type cell line (AID 743012); further: nearly all actives have a fitted effect of over 60% in size; further: potency means the concentration at half of the fitted maximal effect
Summary of the method: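 Endpoint: CellTiter-Glo luminescence, 30 min RT. Cells: wild type DT40, 300/well. Exposure: compounds in DMSO, 40 h, 37 C/5% CO2, after ~0.5 h pre-incubation.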

[10] = qHTS assay for identifying genotoxic compounds that show differential cytotoxicity against isogenic chicken DT40 cell lines with known DNA damage response pathways - Rad54/Ku70 mutant cell line (AID 743015); further: nearly all actives have a fitted effect of over 60% in size; further: potency means the concentration at half of the fitted maximal effect
[11] = qHTS assay to identify small molecule antagonists of the androgen receptor (AR) signaling pathway - cell viability counter screen (AID 743033; further: nearly all actives have a fitted effect of over 45% in size)
[12] = biological target: Androgen receptor (Homo sapiens) (UniProt P10275); experiment: qHTS assay to identify small molecule agonists of the androgen receptor (AR) signaling pathway (AID 743036; active means well fitted activation curve with a large enough effect in the signal ratio in the repeat runs, with a control signal flat, not every such curve was filed as active; the % refers to the signal ratio)
Chain of Androgen receptor (Homo sapiens) (P10275 whole entry, looked up): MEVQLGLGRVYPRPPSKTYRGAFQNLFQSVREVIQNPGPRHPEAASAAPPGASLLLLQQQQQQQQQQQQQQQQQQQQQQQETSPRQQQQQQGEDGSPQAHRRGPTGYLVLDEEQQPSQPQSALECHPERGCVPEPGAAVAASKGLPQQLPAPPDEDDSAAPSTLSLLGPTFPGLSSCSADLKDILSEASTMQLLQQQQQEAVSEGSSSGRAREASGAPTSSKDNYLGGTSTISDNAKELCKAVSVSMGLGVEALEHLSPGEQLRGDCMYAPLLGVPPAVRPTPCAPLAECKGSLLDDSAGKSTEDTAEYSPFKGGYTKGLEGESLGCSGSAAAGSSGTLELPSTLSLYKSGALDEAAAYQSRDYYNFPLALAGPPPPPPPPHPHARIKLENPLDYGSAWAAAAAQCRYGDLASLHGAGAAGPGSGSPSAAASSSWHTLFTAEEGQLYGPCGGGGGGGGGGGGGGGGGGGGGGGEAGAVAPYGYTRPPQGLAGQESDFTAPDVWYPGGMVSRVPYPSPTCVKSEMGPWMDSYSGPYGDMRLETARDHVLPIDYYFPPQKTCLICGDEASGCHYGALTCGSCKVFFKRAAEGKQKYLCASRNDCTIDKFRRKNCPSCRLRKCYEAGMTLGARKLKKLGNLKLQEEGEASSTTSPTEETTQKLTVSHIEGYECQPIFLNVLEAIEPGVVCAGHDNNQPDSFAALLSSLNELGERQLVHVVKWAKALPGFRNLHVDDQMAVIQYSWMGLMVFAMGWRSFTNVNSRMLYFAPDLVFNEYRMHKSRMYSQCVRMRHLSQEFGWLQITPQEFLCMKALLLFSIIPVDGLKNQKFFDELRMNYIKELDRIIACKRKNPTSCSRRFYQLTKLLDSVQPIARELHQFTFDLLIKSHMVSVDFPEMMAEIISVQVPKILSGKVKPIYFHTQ
Summary of the method: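 AR-bla HEK293 cells, 2,000/well; 4 h preincubation 37C/5% CO2; compound (DMSO) 16 h at 37C; LiveBLAzer B/G FRET substrate 2 h RT; fluorescence intensity read-out.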

[13] = biological target: Androgen receptor (Homo sapiens) (UniProt P10275); experiment: qHTS assay to identify small molecule agonists of the androgen receptor (AR) signaling pathway using the MDA cell line (AID 743040; further: nearly all actives have a fitted effect of over 20% in size)
Summary of the method: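 Cell-based luciferase reporter: MDA-kb2, MMTV promoter (AR + GR response elements). 16 h compound exposure at 37C; ONE-Glo, 30 min RT, luminescence.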

[14] = qHTS assay to identify small molecule antagonists of the androgen receptor (AR) signaling pathway using the MDA cell line - cell viability counter screen (AID 743041; further: nearly all actives have a fitted effect of over 45% in size)
Summary of the method: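 In this qHTS counter assay, fluorescence intensity after CellTiter-Fluor addition indicated viability of MDA-kb2 AR-luc cells given compounds and R1881 for 16 h at 37C.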

[15] = biological target: Androgen receptor (Homo sapiens) (UniProt P10275); experiment: qHTS assay to identify small molecule antagonists of the androgen receptor (AR) signaling pathway using the MDA cell line (AID 743042; further: nearly all actives have a fitted effect of over 55% in size)
Summary of the method: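 MDA-kb2 cells (human breast carcinoma, stably carrying an MMTV-luciferase reporter responsive to AR and GR) were plated at 3,000 cells/well and preincubated 5 hr at 37C, then given compound plus R1881 agonist for 16 h. ONE-Glo luminescence was read.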

[16] = qHTS assay for identifying genotoxic compounds that show differential cytotoxicity against isogenic chicken DT40 cell lines with known DNA damage response pathways - Rev3 mutant cell line (AID 743014); further: nearly all actives have a fitted effect of over 55% in size; further: potency means the concentration at half of the fitted maximal effect
[17] = biological target: Glucocorticoid receptor (Homo sapiens) (UniProt P04150); experiment: qHTS assay to identify small molecule antagonists of the glucocorticoid receptor (GR) signaling pathway (AID 720692; active means well fitted inhibition curve with a large enough effect in the signal ratio in the repeat runs, not every such curve was filed as active; the % refers to the signal ratio)
Chain of Glucocorticoid receptor (Homo sapiens) (P04150 whole entry, looked up): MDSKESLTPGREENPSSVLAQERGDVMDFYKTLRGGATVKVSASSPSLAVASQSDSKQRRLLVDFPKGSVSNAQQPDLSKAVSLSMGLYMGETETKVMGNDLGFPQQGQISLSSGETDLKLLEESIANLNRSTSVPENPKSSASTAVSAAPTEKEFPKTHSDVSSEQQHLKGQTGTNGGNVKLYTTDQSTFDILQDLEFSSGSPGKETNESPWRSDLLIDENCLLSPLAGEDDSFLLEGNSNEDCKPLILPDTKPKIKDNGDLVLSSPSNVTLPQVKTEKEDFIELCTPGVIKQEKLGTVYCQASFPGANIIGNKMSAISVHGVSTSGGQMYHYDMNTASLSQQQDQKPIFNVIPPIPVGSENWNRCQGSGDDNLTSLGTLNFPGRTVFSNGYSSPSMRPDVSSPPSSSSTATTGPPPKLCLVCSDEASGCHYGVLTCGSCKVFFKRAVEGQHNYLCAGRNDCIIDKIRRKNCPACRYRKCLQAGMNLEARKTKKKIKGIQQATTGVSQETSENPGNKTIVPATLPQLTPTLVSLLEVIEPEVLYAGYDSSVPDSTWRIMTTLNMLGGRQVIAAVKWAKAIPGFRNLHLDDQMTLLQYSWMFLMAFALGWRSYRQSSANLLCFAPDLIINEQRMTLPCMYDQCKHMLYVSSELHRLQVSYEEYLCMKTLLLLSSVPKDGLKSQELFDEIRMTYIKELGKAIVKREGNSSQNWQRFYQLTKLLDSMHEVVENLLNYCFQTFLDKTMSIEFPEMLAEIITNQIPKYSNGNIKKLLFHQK
Summary of the method: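 Tox21 10K library screened in concentration-response for blockade of dexamethasone (5 nM final)-induced GRE-bla reporter activity in HeLa cells; 18 h treatment, fluorescence read.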

[18] = biological target: Androgen receptor (Homo sapiens) (UniProt P10275); experiment: qHTS assay to identify small molecule antagonists of the androgen receptor (AR) signaling pathway (AID 743035; active means well fitted inhibition curve with a large enough effect in the signal ratio in the repeat runs, not every such curve was filed as active; the % refers to the signal ratio)
Summary of the method: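 R1881 agonist challenge of a HEK293 UAS-beta-lactamase AR reporter line in the presence of compound (16 h, 37C); signal taken as FRET fluorescence after 2 h with LiveBLAzer B/G substrate at room temperature.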

[19] = biological target: Glucocorticoid receptor (Homo sapiens) (UniProt P04150); experiment: qHTS assay to identify small molecule agonists of the glucocorticoid receptor (GR) signaling pathway (AID 720691; active means well fitted activation curve with a large enough effect in the signal ratio in the repeat runs, not every such curve was filed as active; the % refers to the signal ratio)
Summary of the method: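 Measures GR pathway activation through a GRE-beta-lactamase reporter stably integrated in HeLa cells, with 18 h compound treatment at 37 C and fluorescence detection using a FRET substrate.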

[20] = qHTS assay to test for compound auto fluorescence at 590 nm (red) in HepG2 cell free culture (AID 720684)
Summary of the method: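 Ex 540 / Em 590 nm read of compound in cell-free MEM (10% FBS). Rose Bengal sodium reference.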
On the % scale 0 is the no-effect control and ±100 the full control effect.

CC(=O)NCc1c(I)c(NC(C)=O)c(I)c(C(=O)O)c1I
inactive: outcome [1] | outcome [2] | outcome [3] | outcome [4] | outcome [5] | outcome [6] | outcome [7] | outcome [8] | Potency [9] | Potency [10] | Potency [11] | outcome [12] | outcome [13] | Potency [14] | Potency [15]

O=S(O)(O)=S
inactive: fluorescence, % of fluorescein [1] -0.0177% [at 3.72 µM] | fluorescence, % of fluorescent control [2] -0.0004% [at 3.72 µM] | activity change [3] -0.0159% [at 3.72 µM] | fluorescence, % of fluorescent control [4] -0.356% [at 3.72 µM] | fluorescence, % of fluorescent control [5] -0.093% [at 3.72 µM] | fluorescence, % of fluorescein control [6] 0.0353% [at 3.72 µM] | fluorescence, % of fluorescent control [7] -0.0508% [at 3.72 µM] | viability change, negative = cytotoxic [8] -8.56% [at 7.04 µM] | activity change, negative = cytotoxicity [9] -4.81% [at 8.52 µM] | activity, negative = cytotoxicity [16] 5.56% [at 8.53 µM] | activity change, negative = cytotoxicity [10] -5.32% [at 8.55 µM] | activity change, negative = cytotoxicity [11] 3.7% [at 7.04 µM] | viability change, negative = cytotoxic [14] -5.99% [at 8.47 µM]

O=C(O)Cc1ccc(Cl)cc1Cl
active: Potency [9] 61.1 µM | Potency [16] 27.3 µM
inactive: outcome [1] | outcome [2] | outcome [3] | outcome [4] | outcome [5] | outcome [6] | outcome [7] | outcome [17] | Potency [11] | Potency [18] | outcome [13] | Potency [14] | Potency [15]

C[C@H](CCC(=O)O)[C@H]1CC[C@H]2[C@@H]3C(=O)C[C@@H]4CC(=O)CC[C@]4(C)[C@H]3CC(=O)[C@]12C
inactive: outcome [1] | outcome [2] | outcome [3] | outcome [4] | outcome [5] | outcome [6] | outcome [7] | Potency [19] | outcome [17] | Potency [9] | Potency [16] | Potency [11]

O=P(O)(O)OP(=O)(O)O
inactive: outcome [1] | outcome [2] | outcome [3] | outcome [4] | outcome [6] | outcome [7] | Potency [19] | outcome [8] | Potency [9] | Potency [16] | Potency [11] | Potency [14]
11.9 µM (active) and inactive: Potency [10]

CCCCCCCCCCl
inactive: outcome [1] | outcome [2] | outcome [3] | outcome [4] | outcome [5] | outcome [6] | outcome [7] | outcome [8] | Potency [9] | Potency [16] | Potency [10] | Potency [11] | Potency [14]

BrCc1cccc(Oc2ccccc2)c1
inactive: outcome [1] | outcome [2] | outcome [3] | outcome [4] | outcome [5] | outcome [7] | Potency [19] | outcome [8] | Potency [11] | Potency [18] | outcome [13] | Potency [15]

CNS(=O)(=O)CCc1ccc2[nH]cc(C3CCN(C)CC3)c2c1
inactive: outcome [1] | outcome [2] | outcome [3] | outcome [4] | outcome [5] | outcome [6] | outcome [7] | Potency [19] | outcome [8] | Potency [9] | Potency [10] | Potency [11] | Potency [14]

COC(=O)CCc1ccc(OCC(O)CNC(C)C)cc1 (stereo not drawn)
inactive: outcome [1] | outcome [2] | outcome [3] | outcome [4] | outcome [5] | outcome [6] | outcome [7] | Potency [19] | outcome [17] | Potency [11] | Potency [14]

CCCCCOC(=O)CCC
inactive: outcome [1] | outcome [2] | outcome [3] | outcome [4] | outcome [5] | outcome [7] | outcome [8] | Potency [9] | Potency [16] | Potency [10] | Potency [11] | Potency [14]

O=C(OCC1(COC(=O)c2cccnc2)CCCC(COC(=O)c2cccnc2)(COC(=O)c2cccnc2)C1O)c1cccnc1
inactive: outcome [1] | outcome [2] | outcome [3] | outcome [4] | outcome [6] | outcome [7] | Potency [19] | outcome [8] | Potency [9] | Potency [16] | Potency [10] | Potency [11] | Potency [14]

COC(=O)CCCCCCCC(=O)OC
inactive: outcome [1] | outcome [2] | outcome [3] | outcome [4] | outcome [5] | outcome [7] | Potency [19] | outcome [17] | Potency [16] | Potency [10] | Potency [11] | Potency [14]

C[C@@H]1O[C@@H](O[C@@H]2[C@@H](O)[C@H](OCCc3ccc(O)c(O)c3)O[C@H](CO[C@@H]3O[C@H](CO)[C@@H](O)[C@H](O)[C@H]3O)[C@H]2OC(=O)/C=C/c2ccc(O)c(O)c2)[C@H](O)[C@H](O)[C@H]1O
inactive: outcome [1] | outcome [2] | outcome [3] | outcome [4] | outcome [6] | outcome [7] | Potency [19] | outcome [8] | Potency [11] | Potency [14]

CCCCC(CC)COCCO (stereo not drawn)
inactive: outcome [1] | outcome [2] | outcome [3] | outcome [4] | outcome [5] | outcome [7] | Potency [19] | outcome [8] | Potency [9] | Potency [16] | Potency [10] | Potency [11] | Potency [14]

CCCCCCCCSCC
inactive: outcome [1] | outcome [2] | outcome [3] | outcome [4] | outcome [5] | outcome [6] | outcome [7] | Potency [19] | outcome [8] | Potency [16] | Potency [10] | Potency [11] | Potency [14]

O=C(NCC(O)CO)c1c(I)c(C(=O)NCC(O)CO)c(I)c(N(CCO)C(=O)CO)c1I (stereo not drawn)
inactive: fluorescence, % of fluorescein [1] -0.0067% [at 18.6 µM] | fluorescence, % of fluorescent control [2] -0.0567% [at 18.6 µM] | activity change [3] -0.0517% [at 18.6 µM] | fluorescence, % of fluorescent control [4] 0.453% [at 18.6 µM] | fluorescence, % of fluorescent control [5] -0.1% [at 18.6 µM] | fluorescence, % of fluorescein control [6] -0.0658% [at 18.6 µM] | fluorescence, % of fluorescent control [7] -0.0045% [at 18.6 µM] | Potency [19] | Potency [9] | Potency [16] | Potency [10] | Potency [11] | Potency [14]

CCOc1cc([N+](=O)[O-])c(OCC)cc1N1CCOCC1
inactive: outcome [1] | outcome [2] | outcome [3] | outcome [4] | outcome [6] | outcome [7] | Potency [19] | Potency [9] | Potency [10] | Potency [11] | Potency [14]

O=S(=O)(O)c1ccc2cc(O)c(S(=O)(=O)O)cc2c1
inactive: outcome [1] | outcome [3] | outcome [4] | outcome [20] | outcome [6] | outcome [7] | Potency [19] | outcome [17] | outcome [8] | Potency [9] | Potency [16] | Potency [10] | Potency [11] | Potency [14]
